In PubChem BioAssay (EPA / NIEHS):
“And” between values parts separate entries of the source, which are not always exact repeats. Identical values can stand only once. More than one record can exist for a structure, and the calls need not agree. The source made the active and inactive calls. How the source made its calls: active means hit-call score of the fitted dose curve at least 0.9, where 1 is the maximum; inactive means score below 0.9.

Experiments:
[1] = ATG_E_Box_CIS: Attagene CIS-FACTORIAL HepG2 Assay for human Enhancer Box (E-box) (AID 2282936); conditions: HepG2 E-box cis-reporter transcription, actives raise or lower the signal
Outline: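 Cells: HepG2 (human liver), transient MRTU transfection. Exposure 24 h. RNA → oligo(dT) RT → PCR → 6-FAM label → HpaI → CE. Activity fitted both directions relative to DMSO.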

[2] = ATG_M_61_CIS: Attagene CIS-FACTORIAL HepG2 Assay for M61 Transcription Factor (Internal Marker) (AID 2282937); conditions: HepG2 Attagene CIS-FACTORIAL M61 internal marker reporter; actives raise or lower the signal
Outline: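 HepG2 cells transiently transfected with multiplexed cis-promoter reporter units reporting endogenous transcription factor activity, measured 24 h after dosing. Reporter mRNA quantified by RT-PCR and capillary electrophoresis; bidirectional fit against DMSO baseline.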

[3] = ATG_EGR_CIS: Attagene CIS-FACTORIAL HepG2 Assay for human Early Growth Response 1 (EGR1) (AID 2282938); conditions: HepG2 Attagene CIS-FACTORIAL EGR reporter mRNA; actives raise or lower the signal
Outline: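 HepG2 cells transiently transfected with cis-element-driven multiplexed reporter units, dosed for 24 h. EGR1-element reporter mRNA quantified by RT-PCR, 6-FAM labelling, HpaI digestion and capillary electrophoresis; bidirectional fit versus DMSO.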

[4] = ATG_M_19_CIS: Attagene CIS-FACTORIAL HepG2 Assay for M19 Transcription Factor (Internal Marker) (AID 2282939); conditions: HepG2 Attagene CIS-FACTORIAL M19 internal marker reporter; actives raise or lower the signal
Outline: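 Internal marker readout, fitted in both directions against DMSO, from HepG2 cells carrying transfected cis-element reporter constructs; RT-PCR and capillary electrophoresis of reporter mRNA after 24 h exposure.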

[5] = ATG_ERE_CIS: Attagene CIS-FACTORIAL HepG2 Assay for Estrogen Response Element (ERE) (AID 2282940); conditions: HepG2 ERE cis-reporter, Attagene RNA transcript; actives raise or lower the signal
Outline: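 After 24 h compound treatment, RNA from transfected HepG2 cells was reverse-transcribed, reporter cDNA PCR-amplified, FAM-labelled, HpaI-cut and resolved by capillary electrophoresis. ERE-driven cis reporter transcripts reflect endogenous factors; gain or loss scored against DMSO.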

[6] = ATG_Ets_CIS: Attagene CIS-FACTORIAL HepG2 Assay for human Erythroblast Transformation Specific (ETS) (AID 2282941); conditions: HepG2 ETS cis-reporter transcription, actives raise or lower the signal
Outline: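 HepG2 cells transfected with multiple cis-regulated reporter units measuring endogenous ETS-driven transcription, 24 h after dosing. Reporter mRNA quantified by RT-PCR with capillary electrophoresis; bidirectional fit relative to DMSO.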

[7] = target: Hepatocyte nuclear factor 3-beta (Homo sapiens) (UniProt Q9Y261); assay: ATG_FoxA2_CIS: Attagene CIS-FACTORIAL HepG2 Assay for human Forkhead box A2 (FOXA2) (AID 2282942); conditions: HepG2 cis-reporter transcription factor activity, 24 h; actives raise or lower the signal
Outline: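 HepG2 transiently transfected with a multiplexed cis-promoter reporter library read endogenous FOXA2 activity. After 24 h compound exposure, reporter mRNA was quantified by RT-PCR, HpaI digestion and capillary electrophoresis. Bidirectional fit against DMSO.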

[8] = ATG_FoxO_CIS: Attagene CIS-FACTORIAL HepG2 Assay for human Forkhead box O (FoxO) (AID 2282943); conditions: HepG2 Attagene cis-reporter, FoxO element, mRNA; actives raise or lower the signal
Outline: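 Human hepatoma HepG2 cells carry transiently introduced reporter transcription units controlled by cis promoter elements. Chemical treatment lasted 24 h, and mRNA signal was compared with DMSO.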

[9] = ATG_GATA_CIS: Attagene CIS-FACTORIAL HepG2 Assay for human GATA Binding Protein (AID 2282944); conditions: HepG2 GATA cis-element reporter, Attagene multiplex mRNA; actives raise or lower the signal
Outline: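 Reporter transcripts from a GATA cis-regulated unit, among multiplexed reporters in transfected HepG2 cells, were measured by RT-PCR with capillary electrophoresis after 24 h dosing. Induction or loss scored relative to DMSO.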

[10] = ATG_GLI_CIS: Attagene CIS-FACTORIAL HepG2 Assay for human Zinc Finger Protein GLI1 (AID 2282945); conditions: HepG2, Attagene cis-factorial reporter mRNA, GLI element; actives raise or lower the signal
Outline: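 Bidirectional curve fits relative to DMSO, using reporter mRNA levels from RT-PCR plus capillary electrophoresis. Cells were HepG2 transiently carrying cis-regulated reporter constructs, harvested 24 h after dosing.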

[11] = ATG_GRE_CIS: Attagene CIS-FACTORIAL HepG2 Assay for human Glucocorticoid Response Elements (GRE) (AID 2282947); conditions: HepG2 GRE cis-reporter, Attagene multiplex mRNA; actives raise or lower the signal
Outline: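 Transient MRTU transfection of human HepG2 liver cells; cis-regulated reporters report endogenous factors. 24 h dosing → RNA isolation → RT-PCR → 6-FAM primer extension → HpaI cut → CE fragment analysis. Bidirectional fit, DMSO negative control.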

[12] = ATG_ISRE_CIS: Attagene CIS-FACTORIAL HepG2 Assay for human Interferon Regulatory Factor 1 (IRF1) binding to an Interferon-Stimulated Response Element (ISRE) (AID 2282948); conditions: HepG2 ISRE cis-reporter (Attagene), mRNA transcription readout; actives raise or lower the signal
Outline: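 Transiently transfected HepG2 cells carrying cis-element reporter units, dosed 24 hours. Reporter mRNA quantified by RT-PCR, fluorescent primer extension, HpaI digestion and capillary electrophoresis. Bidirectional fitting relative to DMSO.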

[13] = ATG_M_32_CIS: Attagene CIS-FACTORIAL HepG2 Assay for M32 Transcription Factor (Internal Marker) (AID 2282949); conditions: HepG2 Attagene cis-factorial M32 reporter, mRNA; actives raise or lower the signal;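 further: background control marker of the multiplexed CIS panel rather than a real target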
Outline: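 HepG2 cells transiently transfected with multiplexed cis-regulated reporter units, dosed 24 h. Reporter mRNA quantified by RT-PCR, 6-FAM labelling, HpaI digestion and capillary electrophoresis; bidirectional fit vs DMSO.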

[14] = ATG_M_06_CIS: Attagene CIS-FACTORIAL HepG2 Assay for M06 Transcription Factor (Internal Marker) (AID 2282950); conditions: HepG2 Attagene CIS-FACTORIAL M06 internal marker reporter; actives raise or lower the signal
Outline: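 Serves as a background control readout. Transfected HepG2 exposed to compounds for 24 h, then reporter transcripts quantified by fluorescent RT-PCR and capillary electrophoresis. Both directions fitted against DMSO baseline.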

[15] = target: Hypoxia-inducible factor 1-alpha (Homo sapiens) (UniProt Q16665); assay: ATG_HIF1a_CIS: Attagene CIS-FACTORIAL HepG2 Assay for human Hypoxia Inducible Factor 1 (HIF1A) (AID 2282951); conditions: HepG2 Attagene cis-factorial HIF1a reporter transcription; actives raise or lower the signal
Outline: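 HepG2 cells transiently transfected with multiple cis-regulated reporter transcription units measure endogenous transcription factor activity. After 24 h exposure, reporter mRNA is quantified by RT-PCR with 6-FAM labelling, HpaI digestion and capillary electrophoresis. Bidirectional fitting against DMSO.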

[16] = target: Hepatocyte nuclear factor 6 (Homo sapiens) (UniProt Q9UBC0); assay: ATG_HNF6_CIS: Attagene CIS-FACTORIAL HepG2 Assay for human Hepatocyte Nuclear Factor 6 (HNF6) (AID 2282952); conditions: HepG2 Attagene cis-factorial HNF6 reporter transcription; actives raise or lower the signal
Outline: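 Multiplexed mRNA reporter assay in transfected HepG2; 24 h dosing; RT-PCR plus capillary electrophoresis fluorescence; DMSO-referenced bidirectional curve fitting.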

[17] = target: Heat shock factor protein 1 (Homo sapiens) (UniProt Q00613); assay: ATG_HSE_CIS: Attagene CIS-FACTORIAL HepG2 Assay for human Heat Shock Transcription Factor 1 (HSE) (AID 2282953); conditions: HepG2 HSE cis-reporter, Attagene RNA transcription; actives raise or lower the signal
Outline: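 Endogenous transcription factor activity in transiently transfected HepG2, read as reporter mRNA by RT-PCR with fluorescent capillary electrophoresis after 24 h. Gain or loss of signal fitted versus DMSO baseline.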

[18] = ATG_MRE_CIS: Attagene CIS-FACTORIAL HepG2 Assay for human Metal Responsive Element (MRE) (AID 2282954); conditions: HepG2 MRE cis-reporter transcription, Attagene multiplex; actives raise or lower the signal
Outline: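 Transient MRTU transfection of HepG2 (FuGene 6); 24 h dosing; total RNA → oligo(dT) RT, PCR, 6-FAM primer extension, HpaI cut, CE. Bidirectional fit vs DMSO.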

[19] = ATG_PBREM_CIS: Attagene CIS-FACTORIAL HepG2 Assay for human Phenobarbital-responsive Enhancer Module (PBREM) (AID 2282955); conditions: HepG2 PBREM cis-reporter, Attagene multiplexed transcription; actives raise or lower the signal
Outline: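 HepG2 cells transiently transfected with multiple cis-regulated reporter units measure endogenous transcription factor activity; 24 h compound exposure. Reporter mRNA quantified by RT-PCR, fluorescent labelling, HpaI digestion and capillary electrophoresis; bidirectional fit versus DMSO.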

[20] = target: Paired box protein Pax-6 (Homo sapiens) (UniProt P26367); assay: ATG_Pax6_CIS: Attagene CIS-FACTORIAL HepG2 Assay for human Paired Box 6 (PAX6) (AID 2282956); conditions: HepG2 CIS-FACTORIAL PAX6 reporter transcription, RNA readout; actives raise or lower the signal
Outline: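 HepG2 cells transiently transfected with cis-promoter-driven multiplexed reporter units sensing endogenous transcription factor activity; 24 h chemical exposure. Reporter mRNA quantified by RT-PCR, 6-FAM labelling, HpaI digestion and capillary electrophoresis; bidirectional fit versus DMSO baseline.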

Measured: AC50

Chain of Hepatocyte nuclear factor 6 (Homo sapiens) (Q9UBC0 whole entry, looked up): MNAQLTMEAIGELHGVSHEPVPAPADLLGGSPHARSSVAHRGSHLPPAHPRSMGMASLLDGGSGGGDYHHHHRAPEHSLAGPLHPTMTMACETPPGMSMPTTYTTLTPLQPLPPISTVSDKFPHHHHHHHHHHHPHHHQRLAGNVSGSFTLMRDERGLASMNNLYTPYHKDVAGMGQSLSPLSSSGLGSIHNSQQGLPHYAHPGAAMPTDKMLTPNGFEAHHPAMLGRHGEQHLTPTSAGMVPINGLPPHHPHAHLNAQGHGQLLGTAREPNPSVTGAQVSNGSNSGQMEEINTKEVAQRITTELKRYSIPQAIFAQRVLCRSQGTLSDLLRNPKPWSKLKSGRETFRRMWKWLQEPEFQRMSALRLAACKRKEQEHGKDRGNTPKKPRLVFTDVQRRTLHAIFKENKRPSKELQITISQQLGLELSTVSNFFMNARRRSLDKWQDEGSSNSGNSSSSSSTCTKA
Chain of Hypoxia-inducible factor 1-alpha (Homo sapiens) (Q16665 whole entry, looked up): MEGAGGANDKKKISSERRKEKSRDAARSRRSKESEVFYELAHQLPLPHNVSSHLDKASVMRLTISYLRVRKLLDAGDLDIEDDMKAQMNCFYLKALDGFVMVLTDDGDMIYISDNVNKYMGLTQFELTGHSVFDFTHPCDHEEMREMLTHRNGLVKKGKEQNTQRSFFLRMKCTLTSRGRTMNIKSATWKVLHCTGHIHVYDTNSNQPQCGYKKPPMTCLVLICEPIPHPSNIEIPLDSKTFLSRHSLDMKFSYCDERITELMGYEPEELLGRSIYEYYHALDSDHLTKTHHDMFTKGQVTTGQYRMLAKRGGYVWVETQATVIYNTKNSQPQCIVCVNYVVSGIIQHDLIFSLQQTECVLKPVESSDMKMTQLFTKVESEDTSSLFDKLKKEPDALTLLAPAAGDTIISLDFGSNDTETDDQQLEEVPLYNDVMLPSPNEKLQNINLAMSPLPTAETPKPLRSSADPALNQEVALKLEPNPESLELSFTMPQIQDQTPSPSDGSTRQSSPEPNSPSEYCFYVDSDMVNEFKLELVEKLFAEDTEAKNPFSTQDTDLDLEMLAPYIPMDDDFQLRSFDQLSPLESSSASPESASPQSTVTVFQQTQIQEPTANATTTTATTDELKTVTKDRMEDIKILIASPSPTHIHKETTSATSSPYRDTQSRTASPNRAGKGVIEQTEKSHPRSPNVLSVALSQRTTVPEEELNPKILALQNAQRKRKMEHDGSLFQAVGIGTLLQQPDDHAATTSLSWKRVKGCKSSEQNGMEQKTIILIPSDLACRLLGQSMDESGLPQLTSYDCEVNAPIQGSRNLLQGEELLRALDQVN
Chain of Hepatocyte nuclear factor 3-beta (Homo sapiens) (Q9Y261 whole entry, looked up): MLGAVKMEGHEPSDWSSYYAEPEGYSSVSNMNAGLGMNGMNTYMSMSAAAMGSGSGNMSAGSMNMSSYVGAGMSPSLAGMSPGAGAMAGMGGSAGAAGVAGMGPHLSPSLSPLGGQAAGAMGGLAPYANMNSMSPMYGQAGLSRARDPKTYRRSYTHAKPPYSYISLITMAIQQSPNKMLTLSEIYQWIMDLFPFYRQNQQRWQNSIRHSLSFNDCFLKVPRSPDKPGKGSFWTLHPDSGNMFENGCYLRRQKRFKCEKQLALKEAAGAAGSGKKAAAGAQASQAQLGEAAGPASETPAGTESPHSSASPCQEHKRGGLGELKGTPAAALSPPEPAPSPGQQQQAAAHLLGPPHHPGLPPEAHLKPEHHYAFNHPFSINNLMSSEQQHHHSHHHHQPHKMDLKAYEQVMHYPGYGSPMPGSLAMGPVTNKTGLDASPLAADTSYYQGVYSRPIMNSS
Chain of Heat shock factor protein 1 (Homo sapiens) (Q00613 whole entry, looked up): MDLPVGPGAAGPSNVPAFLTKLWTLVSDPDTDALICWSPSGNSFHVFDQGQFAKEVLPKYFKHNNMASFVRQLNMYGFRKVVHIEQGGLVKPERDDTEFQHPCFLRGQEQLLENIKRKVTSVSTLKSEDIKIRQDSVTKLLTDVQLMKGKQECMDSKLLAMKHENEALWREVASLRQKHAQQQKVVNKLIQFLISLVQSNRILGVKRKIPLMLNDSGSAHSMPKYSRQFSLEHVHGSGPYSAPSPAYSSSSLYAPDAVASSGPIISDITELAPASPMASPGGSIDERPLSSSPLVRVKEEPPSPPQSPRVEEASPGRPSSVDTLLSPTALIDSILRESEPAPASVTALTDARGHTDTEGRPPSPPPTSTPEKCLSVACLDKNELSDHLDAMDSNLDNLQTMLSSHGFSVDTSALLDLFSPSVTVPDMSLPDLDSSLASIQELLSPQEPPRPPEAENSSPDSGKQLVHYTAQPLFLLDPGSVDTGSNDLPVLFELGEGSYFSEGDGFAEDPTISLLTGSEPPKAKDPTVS
Chain of Paired box protein Pax-6 (Homo sapiens) (P26367 whole entry, looked up): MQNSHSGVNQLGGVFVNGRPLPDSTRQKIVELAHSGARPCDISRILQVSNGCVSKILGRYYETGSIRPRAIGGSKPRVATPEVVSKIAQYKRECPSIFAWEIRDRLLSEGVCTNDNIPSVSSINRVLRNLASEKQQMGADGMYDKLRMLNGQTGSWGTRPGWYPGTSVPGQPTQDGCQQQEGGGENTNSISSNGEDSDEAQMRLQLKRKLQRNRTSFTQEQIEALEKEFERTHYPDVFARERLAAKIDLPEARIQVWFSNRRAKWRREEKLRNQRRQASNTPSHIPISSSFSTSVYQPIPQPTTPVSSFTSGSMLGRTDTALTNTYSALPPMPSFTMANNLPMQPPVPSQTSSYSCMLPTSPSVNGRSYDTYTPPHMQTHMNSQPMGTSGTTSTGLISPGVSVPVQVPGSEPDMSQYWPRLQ

CC1=C2C[C@H]3[C@@H](CC=C4C[C@@H](O)CC[C@@]43C)[C@@H]2CC[C@]12O[C@@H]1C[C@H](C)CN[C@H]1[C@H]2C
active: [7] 13 µM | [18] 16.1 µM | [20] 13.5 µM
inactive: all other assays above

Oc1ccc(C(c2ccc(O)cc2)(C(F)(F)F)C(F)(F)F)cc1
inactive: [1] | [2] | [3] | [4] | [6] | [7] | [8] | [9] | [10] | [11] | [12] | [13] | [14] | [15] | [16] | [19] | [20]
active: [3] 11.1 µM and 16.5 µM | [5] 127 nM [middle of 4 runs] | [6] 15.5 µM and 17.5 µM | [12] 20.1 µM and 11.1 µM | [17] 16.3 µM [middle of 4 runs] | [18] 16.2 µM [middle of 4 runs] | [20] 8.18 µM and 16.2 µM

C[C@]12CCC(=O)C=C1CC[C@@H]1[C@@H]2CC[C@@]2(C)[C@H]1CC[C@]2(C)O
active: [18] 132 µM and 129 µM and 79.4 µM
inactive: [1] | [2] | [3] | [4] | [6] | [7] | [8] | [9] | [10] | [11] | [12] | [13] | [14] | [15] | [16] | [17] | [18] | [19] | [20]

CC(C)(O)C(=O)Nc1ccc([N+](=O)[O-])c(C(F)(F)F)c1
active: [17] 77 µM | [20] 48.9 µM
inactive: [1] | [2] | [3] | [4] | [5] | [6] | [7] | [8] | [9] | [10] | [12] | [13] | [14] | [15] | [16] | [17] | [18] | [19] | [20]

CC(C)C(=O)OCC(C)(C)C(OC(=O)C(C)C)C(C)C (stereo unspecified)
active: [5] 63.6 µM
inactive: all other assays above

Nc1ccc(-c2ccc(N)cc2)cc1
active: [5] 33.2 µM
inactive: all other assays above

CCCCCCCCCC[N+](C)(C)CCCCCCCCCC
active: [1] 40.8 µM | [3] 6.79 µM | [9] 100 µM | [10] 100 µM | [11] 8.55 µM | [12] 24.9 µM | [18] 4.45 µM | [20] 7.61 µM
inactive: all other assays above

Clc1ccc(C(Cl)(Cl)Cl)cc1
not listed: [19]
inactive: all other assays above

Cc1ccccc1CO[C@@H]1C[C@@]2(C(C)C)CC[C@]1(C)O2
not listed: [5] | [11]
inactive: all other assays above

ClC1=C(Cl)[C@]2(Cl)[C@@H]3[C@@H]4C[C@@H]([C@H]5O[C@@H]45)[C@@H]3[C@@]1(Cl)C2(Cl)Cl
active: [5] 1.04 µM | [12] 80.5 µM | [18] 46.5 µM
not listed: [19]
inactive: all other assays above

CN(C)CCO
inactive: all assays above
